Sampled rows, rich in hits. Any-hit rate of the full collection: about 9.9%.
KB-3-1 cytotox – KB-3-1 parental cell cytotoxicity; Potency, µM (top dose mostly 46.1 µM), actives largely listed as cytotoxic; actives 1.4% (n = 400,000); KB-3-1 viability, CellTiter-Glo ATP luminescence, 72 h; also: potency is read from the fitted curve at half-maximal effect; % is scaled to controls: 0 for no effect and ±100 for the full control effect; nearly all actives have a fitted effect of over 60% in size
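Using CellTiter-Glo luminescence, growth of non-resistant KB-3-1 adenocarcinoma cells is assessed 72 h after pin-tool compound addition at 37 °C. Normalized responses across the concentration series yield fitted curves.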
IL-1B inflam inh – blocks inflammasome-driven IL-1 beta release. THP-1 LPS/ATP IL-1B secretion, AlphaLISA, 16 h; hits give low values. activity change, % at 57.5 µM. actives 4.7% (n = 360,000). AID 743279; in the data active = activity change below about -50%; inconclusive = mostly about -30% to -49%; also: % is scaled to controls: 0 for no effect and ±100 for the full control effect
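Secreted IL-1B measured by AlphaLISA bead assay after 16 h compound exposure of THP-1 cells; compounds (final up to 57.5 uM) added 1 h before LPS (250 ng/mL) and ATP (1.25 mM) stimulation; lower signal means less secretion.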
SW480 rerep – induces DNA re-replication in SW480 colon adenocarcinoma cells; SW480 DNA re-replication, Hoechst DNA content imaging, 48 h; Potency, µM (titrated, usually from 46.1 µM), without a hit: top-dose re-replication activation, usual class: activators; actives 1.8% (n = 340,000); also: potency is read from the fitted curve at half-maximal effect; % of control where 0% means no effect; nearly all actives have a fitted effect of over 55% in size
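250 cells/well; 23 nL cpd via pin tool; 48 hr, 37 C, 5% CO2; Hoechst 40 min; imager read of total nuclear intensity, ex 405/em 500-530 nm.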
KB-V1 cytotox – kills drug-selected multidrug resistant KB-V1 cells; KB-V1 MDR cells viability, CellTiter-Glo, 72 h; Potency, µM (highest dose often 46.1 µM), usual class: cytotoxic; actives 3.4% (n = 400,000); also: potency is read from the fitted curve at half-maximal effect; % is scaled to controls: 0 for no effect and ±100 for the full control effect; nearly all actives have a fitted effect of over 60% in size
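KB-V1, DMEM (no phenol red) + 10% FBS; cpd pin-transferred, titration series; 72 h, 37 degrees C; CellTiter-Glo, luminescence. Data normalized, curve-fit.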
MCF10A rereplic – DNA re-replication induction in MCF 10a cells; MCF 10A DNA re-replication, Hoechst nuclear intensity, 48 h; Potency, µM (series often up to 46.1 µM), for inactives: at the top dose activity, positive = re-replication, actives largely listed as activators; actives 2.9% (n = 350,000); also: potency is read from the fitted curve at half-maximal effect; % of control where 0% means no effect; nearly all actives have a fitted effect of over 50% in size
* hit, by the source's call; [ ] = dose if it differs, or a comment. Unless noted, calls follow the shape of the dose curve; as a rule, active = well fitted curve in the direction sought with a large enough effect; inconclusive = small, poorly fitted or top-dose-only effect, or another doubt; inactive = no such curve, though single readings can be large; an effect the other way counts as inactive or inconclusive.

What do the screens show for `O=C(Nc1cccc2ccccc12)c1ccc([N+](=O)[O-])o1`?
KB-3-1 cytotox: inconclusive; IL-1B inflam inh: -97*; SW480 rerep: inconclusive; KB-V1 cytotox: inconclusive; MCF10A rereplic: 5.8µM*

Results for Cn1cccc1Cc1nnc(SCC(=O)N2CCN(c3ccccc3)CC2)n1-c1ccc(F)cc1 ?
KB-3-1 cytotox: inactive; IL-1B inflam inh: -23; SW480 rerep: -6%; KB-V1 cytotox: 12µM*; MCF10A rereplic: 14%

Results for CC1CCN(CC2C(=O)O[C@@H]3C[C@@]4(C)CCC[C@H](C)C4=C[C@H]23)CC(C)(C)C1 (stereo not given in full) ?
KB-3-1 cytotox: inactive; SW480 rerep: inconclusive; KB-V1 cytotox: inactive; MCF10A rereplic: inconclusive

What do the screens show for `NC(=O)Cn1c(=O)n(-c2ccccc2)c(=O)c2oc3ccccc3c21`?
KB-3-1 cytotox: inactive; IL-1B inflam inh: -50*; SW480 rerep: 10%; KB-V1 cytotox: inactive; MCF10A rereplic: 0%

Results for Cn1nc(-c2ccccc2)c(CSc2ccccc2Cl)c1Cl ?
KB-3-1 cytotox: inconclusive; IL-1B inflam inh: -18; SW480 rerep: 5.8µM*; KB-V1 cytotox: 12µM*; MCF10A rereplic: 7.3µM*

How did CCOc1ccccc1-c1noc(CCCC(=O)Nc2cccc(C(F)(F)F)c2)n1 do in these assays?
KB-3-1 cytotox: inactive; KB-V1 cytotox: inactive

Results for O=C(Nc1ccc(F)cc1)c1sccc1SCc1cccc(C(F)(F)F)c1 ?
KB-3-1 cytotox: inactive; IL-1B inflam inh: -21; SW480 rerep: 0%; KB-V1 cytotox: inconclusive; MCF10A rereplic: inconclusive

Results for CCOc1ccc(-c2nc(CN(Cc3ccccc3)C[C@@H]3CCC(=O)N3)c(C)o2)cc1 ?
KB-3-1 cytotox: inactive; IL-1B inflam inh: -81*; SW480 rerep: 13%; KB-V1 cytotox: inactive; MCF10A rereplic: 8%

How did OCCCNc1nc(-c2ccc(Cl)cc2)nnc1-c1ccc(Br)cc1 do in these assays?
KB-3-1 cytotox: 23µM*; IL-1B inflam inh: -78*; SW480 rerep: 3%; KB-V1 cytotox: inactive; MCF10A rereplic: 0%

Results for CCOc1ccccc1NC(=O)Cn1c(=O)n(-c2ccccc2)c(=O)c2oc3ccccc3c21 ?
KB-3-1 cytotox: inactive; IL-1B inflam inh: 17; SW480 rerep: -50%; KB-V1 cytotox: inconclusive; MCF10A rereplic: -1%

Results for O=c1c2cccnc2[nH]c(=S)n1CCCN1CCN(c2ccccc2F)CC1 ?
KB-3-1 cytotox: 13µM*; IL-1B inflam inh: 4; SW480 rerep: -1%; KB-V1 cytotox: inactive; MCF10A rereplic: inconclusive

Results for CC(=O)c1ccc(N/N=C(/C(N)=O)C2=NC(C)(C)Cc3ccccc32)cc1 ?
KB-3-1 cytotox: inactive; IL-1B inflam inh: -3; SW480 rerep: inconclusive; KB-V1 cytotox: 12µM*; MCF10A rereplic: inconclusive

Results for COc1ccc(C(=O)NC(=S)Nc2ccccc2N2CCOCC2)cc1[N+](=O)[O-] ?
KB-3-1 cytotox: inconclusive; IL-1B inflam inh: 22; SW480 rerep: -5%; KB-V1 cytotox: inconclusive; MCF10A rereplic: inconclusive

What do the screens show for `CN(CC(=O)Nc1ccc(S(=O)(=O)N2CCCC2)cc1)Cc1cccc(Cl)c1Cl`?
KB-3-1 cytotox: inconclusive; IL-1B inflam inh: 22; KB-V1 cytotox: 18µM*; MCF10A rereplic: inconclusive

How did Cn1c(=O)c([N+](=O)[O-])c(-n2cnc3ccccc32)c2ccccc21 do in these assays?
KB-3-1 cytotox: inconclusive; IL-1B inflam inh: -98*; SW480 rerep: inconclusive; KB-V1 cytotox: inconclusive; MCF10A rereplic: inconclusive

How did O=[N+]([O-])c1cc(-c2nc(-c3ccccc3)no2)ccc1N1CCCC1 do in these assays?
KB-3-1 cytotox: inactive; KB-V1 cytotox: inactive

What do the screens show for `CCOc1ccc(Br)cc1CNCCSc1nnnn1-c1ccccc1`?
KB-3-1 cytotox: inactive; KB-V1 cytotox: inactive

How did C#CCn1c(S(=O)(=O)Cc2ccccc2Cl)nc(-c2ccccc2)c1-c1ccccc1 do in these assays?
KB-3-1 cytotox: inactive; IL-1B inflam inh: inconclusive; SW480 rerep: -4%; KB-V1 cytotox: inactive; MCF10A rereplic: 7%

What do the screens show for `CCN(CC)CCCN(C(=O)c1ccc(Br)cc1)c1nc(-c2ccc(OC)cc2)cs1`?
KB-3-1 cytotox: inconclusive; IL-1B inflam inh: -81*; SW480 rerep: inconclusive; KB-V1 cytotox: inconclusive; MCF10A rereplic: inconclusive

Results for O=C(CNS(=O)(=O)c1c(F)cccc1F)NC1CCCc2ccccc21 (stereo not given) ?
KB-3-1 cytotox: inactive; IL-1B inflam inh: 3; SW480 rerep: 3%; KB-V1 cytotox: inactive; MCF10A rereplic: -1%

What do the screens show for `Cc1ccccc1OCC(=O)OCC(=O)Nc1cc(S(=O)(=O)N2CCCCC2)ccc1Cl`?
KB-3-1 cytotox: inactive; IL-1B inflam inh: 9; SW480 rerep: -6%; KB-V1 cytotox: inactive; MCF10A rereplic: 11%

Results for CCOC(=O)C(C)Oc1cccc2c(=O)n(CC(=O)N3CCCc4ccccc43)ccc12 (stereo not given) ?
KB-3-1 cytotox: inactive; IL-1B inflam inh: 3; SW480 rerep: 0%; KB-V1 cytotox: inactive; MCF10A rereplic: 10%

Results for Cc1ccccc1OCc1nc2ccccc2c(=O)n1/N=C/c1c[nH]c2ccccc12 ?
KB-3-1 cytotox: inactive; IL-1B inflam inh: 9; SW480 rerep: inconclusive; KB-V1 cytotox: inactive; MCF10A rereplic: 16µM*

Results for c1ccc(C[n+]2c(-c3ccccc3)csc2Nc2ccccc2)cc1 ?
KB-3-1 cytotox: 21µM*; IL-1B inflam inh: -9; SW480 rerep: -6%; KB-V1 cytotox: 16µM*; MCF10A rereplic: 2%

How did O=C1C=C(c2ccccc2)C(=O)N1Nc1ccccc1 do in these assays?
KB-3-1 cytotox: inconclusive; IL-1B inflam inh: -101*; SW480 rerep: inconclusive; KB-V1 cytotox: inactive; MCF10A rereplic: inconclusive

How did Cc1ccc(NC(=O)CCNC(=O)c2ccccc2Cl)cc1S(=O)(=O)N(C)C do in these assays?
KB-3-1 cytotox: inactive; IL-1B inflam inh: -23; SW480 rerep: -3%; KB-V1 cytotox: inactive; MCF10A rereplic: 0%

How did O=C1Cc2cc(S(=O)(=O)N3CCN(c4cccc(C(F)(F)F)c4)CC3)ccc2N1 do in these assays?
KB-3-1 cytotox: inactive; KB-V1 cytotox: inactive

What do the screens show for `CC1(C)CC(=O)c2cc(OCC(=O)N3CCN(c4ccccc4F)CC3)ccc2O1`?
KB-3-1 cytotox: inactive; IL-1B inflam inh: -16; SW480 rerep: 1%; KB-V1 cytotox: inconclusive; MCF10A rereplic: 18%

What do the screens show for `C/C(=N\NC(=O)c1ccncc1)c1cc2ccccc2o1`?
KB-3-1 cytotox: inactive; IL-1B inflam inh: -17; SW480 rerep: 3%; KB-V1 cytotox: inactive; MCF10A rereplic: -4%

Source: PubChem (National Center for Advancing Translational Sciences (NCATS))
